Rab9 promoter act: qHTS Assay for Rab9 Promoter Activators; Potency, µM (doses to about 9.22 µM), for inactives: top-dose activation, negative = inhibition, usual class: activators; Huh7 Rab9 promoter-luciferase reporter, luminescence, 24 h; 2.8% of 320,000 active; note: % of control where 0% means no effect; nearly all actives have a fitted effect of over 60% in size
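Measured in stably transfected Huh7 cells bearing a Rab9 promoter–luciferase construct: 24 h compound treatment at 37 °C, followed by luminescence detection.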
ELG1 genotoxic: qHTS screen for small molecules that induce genotoxicity in human embryonic kidney (HEK293T) cells expressing luciferase-tagged ELG1. HEK293T ELG1-luciferase reporter, luminescence, 16 h. Potency, µM (doses to about 46 µM), without a hit: top-dose activity change, positive = activation, usual class: activators. 1.3% of 330,000 active. AID 504466, 2011; note: % of control where 0% means no effect; nearly all actives have a fitted effect of over 60% in size
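Cells (2,000/well) expressing the ELG1-luciferase fusion are dosed by pin tool and kept 16 hr at 37 °C, 5% CO2. Signal comes from ONE-Glo luciferase reagent after 30 min at room temperature.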
NPC1 prom act: qHTS Assay for NPC1 Promoter Activators; Huh7 NPC1 promoter luciferase reporter, 24 h; AID 485313, 2010; Potency, µM (top dose mostly 9.22 µM), for inactives: at the highest dose activation, actives largely listed as activators; 2.4% of 320,000 active; note: % of control where 0% means no effect; nearly all actives have a fitted effect of over 60% in size
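Cells: Huh7 expressing luciferase under the NPC1 promoter, 1500/well. Seeded 2 h, compound added, incubated 24 h at 37 °C. Luciferase reagent, 10 min ambient, then luminescence.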
SMN2 splice enh: qHTS Assay for Enhancers of SMN2 Splice Variant Expression. HEK293 SMN2-luciferase splicing reporter, luminescence, 30-36 h. Potency, µM (doses to about 46.1 µM), for inactives: at the top dose activity change, positive = activation, usual class: activators. 2.8% of 210,000 active. AID 1458, 2008; note: % of control where 0% means no effect; nearly all actives have a fitted effect of over 55% in size
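HEK293 cells carry an SMN2 minigene-luciferase reporter in which exon 7 inclusion puts luciferase in frame. Cells were seeded at 2000 cells/well, attached for 10-12 hours, then exposed to compounds for 30-36 hours at 37C before ONE-Glo luminescence.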
FLuc counter: qHTS profiling assay for firefly luciferase inhibitor/activator using purifed enzyme and Km concentrations of substrates (counterscreen for miR-21 project). AID 588342, 2011. Potency, µM (top dose mostly 57.5 µM), for inactives: at the top dose activity change, negative = inhibition, usual class: inhibitors. 6.9% of 360,000 active. Luciferin 4-monooxygenase (Photinus pyralis), P08659. purified FLuc, Km substrates, luminescence inhibition;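 note: plate controls were vehicle for no effect and reference inhibitor for full effect; nearly all actives have a fitted effect of over 55% in size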
Target sequence (P08659 whole entry, looked up): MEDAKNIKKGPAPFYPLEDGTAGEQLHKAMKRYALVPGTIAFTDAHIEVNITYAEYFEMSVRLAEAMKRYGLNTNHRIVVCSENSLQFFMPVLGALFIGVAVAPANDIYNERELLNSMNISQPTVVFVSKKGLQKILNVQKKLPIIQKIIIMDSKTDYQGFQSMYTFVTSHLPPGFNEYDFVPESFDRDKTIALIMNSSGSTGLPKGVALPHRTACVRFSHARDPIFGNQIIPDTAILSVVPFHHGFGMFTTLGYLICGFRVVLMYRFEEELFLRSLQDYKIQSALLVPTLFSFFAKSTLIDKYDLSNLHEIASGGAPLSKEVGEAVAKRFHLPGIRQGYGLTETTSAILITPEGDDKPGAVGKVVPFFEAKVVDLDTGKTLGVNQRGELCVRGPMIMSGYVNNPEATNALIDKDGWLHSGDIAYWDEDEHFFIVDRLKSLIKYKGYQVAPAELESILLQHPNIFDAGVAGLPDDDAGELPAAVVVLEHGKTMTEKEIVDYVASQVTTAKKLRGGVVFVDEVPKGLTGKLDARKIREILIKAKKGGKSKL
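Purified P. pyralis luciferase (10nM final) with 10uM D-luciferin and 10uM ATP (Km levels) in 50mM Tris acetate pH 7.5, 10mM Mg acetate, 0.01% Tween-20, 0.05% BSA; qHTS 6-point titration, ~60 µM downward; luminescence read.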
KinaseGlo FLuc: Counterscreen for Luciferase (Kinase-Glo TM) Inhibition | Kinase-Glo luciferase, ATP luminescence, 8 min | Potency, µM (titrated, usually from 38.3 µM), for inactives: at the highest dose activity change, negative = inhibition, most hits filed as inhibitors | Luciferin 4-monooxygenase (Photuris pensylvanica), Q27757 | 0.28% of 200,000 active | AID 1379, 2008; note: % is set by controls: 0 for no effect and ±100 for the full control effect; nearly all actives have a fitted effect of over 60% in size
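Substrate mix (final 50 mM imidazole pH 7.2, 50 mM KCl, 7 mM MgCl2, 10 uM ATP, 0.01% Tween 20, 0.05% BSA) plus pin-tool compound, then Kinase-Glo detection mix; 8 min ambient, luminescence read.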
An asterisk follows results filed as active; ? = inconclusive; . = no result given; [ ] = another dose, or the depositor's remark. Rows were chosen to be rich in hits. Some 7.5% of all compounds tested hit in one or more screens of this group. Calls come from the whole dose curve; as a rule, active = well fitted curve in the direction sought with a large enough effect; inconclusive = small, poorly fitted or top-dose-only effect, or another doubt; inactive = no such curve, though single readings can be large; an effect the other way counts as inactive or inconclusive. Potency is the fitted concentration of half-maximal effect.

SMILES	Rab9 promoter act	ELG1 genotoxic	NPC1 prom act	SMN2 splice enh	FLuc counter	KinaseGlo FLuc
COc1ccc(C(=O)Nn2c(SCC(=O)c3ccccc3)nc3ccccc3c2=O)cc1	0.56µM*	?	1.4µM*	-45%	6.7µM*	-9%
O=C(N/N=C/C1CCCCC1)c1cc(Cl)ccc1O	-7%	3%	-4%	-11%	12µM*	0%
CCC(=O)N1CCN(c2ccc(NC(=O)c3ccc([N+](=O)[O-])o3)cc2)CC1	4%	1%	-6%	8%	0%	-2%
Cc1[nH]c2ccccc2c1CN1CCC(Cc2ccccc2)CC1	-9%	-2%	-5%	-14%	-2%	3%
O=C(/C=C/c1c(F)cccc1Cl)Nc1nc2ccccc2[nH]1	2.8µM*	?	3.2µM*	7.1µM*	-19%	-8%
O=C(COc1ccccc1)Nc1ccc2[nH]ncc2c1	0%	-6%	15%	.	?	.
CCOC(=O)c1c(C)oc2nc(C)nc(NC(C)c3ccccc3)c12 (configuration not stated)	.	.	.	.	-7%	.
CN(C(=O)COC(=O)c1cc2ccccc2cc1O)C1CCCCC1	1%	1%	7%	.	19µM*	.
Cc1cnc(NC(=O)CCCNC(=O)c2ccc(Cl)cc2)s1	?	?	26%	.	8.5µM*	.
c1ccc(CCCNc2ncnc3nc[nH]c23)cc1	1%	1%	9%	-13%	-17%	-2%
O=c1c2cccc3c(N4CCOCC4)ccc(c32)c2nc3ccccc3n12	1%	?	-1%	-21%	5.4µM*	-6%
CCOc1ccccc1Nc1sc(C(=O)c2ccc(Cl)cc2)c(N)c1C#N	.	.	.	.	-1%	.
O=C(O)c1ccc(-c2nc(-c3ccc(Cl)cc3Cl)cs2)cc1	1.4µM*	?	1.6µM*	11µM*	8.5µM*	2%
O=C1S/C(=C\C=C\c2ccco2)C(=O)N1c1ccc(O)cc1	?	?	26%	23%	15µM*	-1%
COc1ccc(NC(=O)Nc2ccc(CC(=O)O)cc2)cc1	4%	-2%	-2%	2%	13µM*	-1%
N/C(=N\OC(=O)c1ccc(OCC(F)(F)F)nc1)c1ccc(Cl)cc1	-1%	7%	1%	.	?	.
O=C(CNC(=O)c1ccccc1F)N/N=C/c1ccc2c(c1)OCO2	?	?	?	.	17µM*	.
COc1ccc(C(=O)CN2C(=O)COc3ccccc32)cc1	-2%	6%	-6%	.	2%	0%
Cc1csc2nc(CCNS(=O)(=O)c3cccs3)cn12	?	21µM*	?	15%	24µM*	-8%
CCOc1ccccc1NC(=O)Cn1c(=O)n(Cc2ccc(OC)cc2)c(=O)c2oc3ccccc3c21	.	.	.	.	-5%	.
Cc1cc(C)n(-c2ccc(C(=O)Nc3cccc(S(=O)(=O)N(C)C)c3)cc2)n1	-19%	-7%	-14%	-66%	?	4%
O=C(Nc1ccc(C(=O)OCc2cc(=O)n3c4c(sc3n2)CCCC4)cc1)c1cccc(F)c1	.	.	.	.	-1%	.
COC(=O)[C@H](Cc1ccccc1)NC(=O)NCc1ccccc1	0%	-3%	0%	.	-25%	.
Cc1ccc2c(C)c(C(=O)Nc3nnc(C)s3)oc2c1	-3%	4%	4%	26%	-3%	-1%

From PubChem BioAssay
